Screening data from PubChem.
PI5P4K alpha inh: qHTS for Inhibitors of phosphatidylinositol 5-phosphate 4-kinase (PI5P4K). Phosphatidylinositol 5-phosphate 4-kinase type-2 alpha (Homo sapiens), P48426. PI5P4Kalpha enzyme, ADP-Glo luminescence, 60 min; active compounds read low. AID 652105, 2013. max response, %. hit rate 1.2% among 330,000; active = max response of -50% or lower; inconclusive = between -30% and -50%; inactive = -30% or higher; also: value at the top dose of about 77 µM; % is scaled to controls: 0 for no effect and ±100 for the full control effect
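ADP-Glo luminescence end-point read after a 60 min room-temperature kinase reaction of PI5P4Kalpha plus substrate, initiated with ATP at 5 microM final. Buffer: 0.038 M HEPES pH 7.4, EGTA, 0.1% CHAPS, 5% DMSO.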
GCN5L2 inh-1: qHTS Assay for Inhibitors of GCN5L2; Histone acetyltransferase KAT2A (Homo sapiens), Q92830; hit rate 0.21% among 390,000; GCN5L2 HAT assay, ThioGlo1 CoA-SH fluorescence; Potency, µM (series often up to 58.9 µM), for the others: at the highest dose activity change, negative = inhibition, usual class: inhibitors; AID 504327, 2011; also: potency is read from the fitted curve at half-maximal effect; % is scaled to controls: 0 for no effect and ±100 for the full control effect
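Fluorescence readout, Ex340nm/Em540nm: ThioGlo1 (50uM final) reacts with free CoA thiol released as 20nM GCN5L2 acetylates H3(1-25) peptide (75uM) using acetyl-CoA (70uM). Compound and enzyme sat 15 min beforehand; 20 min room-temperature reaction.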
VDR inh: Inhibitors of the vitamin D receptor (VDR): qHTS; Potency, µM, for the others: max response, negative = inhibition, usual class: inhibitors; hit rate 0.93% among 400,000; Vitamin D3 receptor (Homo sapiens), P11473; VDR-SRC2-3 peptide fluorescence polarization, 2 h; also: potency is read from the fitted curve at half-maximal effect; % is scaled to controls: 0 for no effect and ±100 for the full control effect
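Inhibition of the VDR/SRC2-3 peptide interaction is quantified by fluorescence polarization. Compounds (23 nl, pintool) incubate with the reagents for 2 hours at ambient room temperature.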
Rango-impB inh: qHTS Assay for Inhibitors of Rango (Ran-regulated importin-beta cargo) - Importin beta complex formation. hit rate 0.031% among 340,000. Rango CFP/YFP FRET sensor + importin beta, 45 min. Importin subunit beta-1 (Homo sapiens), Q14974. Potency, µM (series often up to 92.2 µM), inactives show at the top dose inhibition of complex formation; calls by dose curve;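 also: potency is read from the fitted curve at half-maximal effect; 0% = DMSO wells and 100% = buffer wells lacking importin beta; nearly all actives have a fitted effect of over 15% in size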
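FRET biosensor Rango (snurportin 1 IBB between N-terminal EYFP and C-terminal Cerulean), 50 nM in PBS/1 mM DTT/0.02% Tween-20/0.1% BSA, preincubated 5 min RT with compound; 0.125 microM importin beta added, 45 min RT, CFP/YFP FRET ratio read.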
Rango release inh: qHTS Assay for Inhibitors of RanGTP induced Rango (Ran-regulated importin-beta cargo) - Importin beta complex dissociation. Snurportin-1 (Homo sapiens) + GTP-binding nuclear protein Ran (Homo sapiens) + Importin …. Biochemical FRET Rango-importin beta, RanGTP-induced dissociation. Potency, µM (doses to about 46.1 µM), inactives show at the top dose activity change, negative = inhibition. hit rate 0.071% among 340,000. AID 540253, 2011; calls by dose curve; also: potency is read from the fitted curve at half-maximal effect; % of control where 0% means no effect; nearly all actives have a fitted effect of over 45% in size
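Compounds sat 5 min at room temperature with 0.1 uM Rango biosensor plus 0.25 uM importin beta, then FRET pre-read. RanGTP-RCC1 (0.6 uM Ran, 2mM GTP, 0.2 uM RCC1) added for 45 min, and the CFP/YFP post-read measured blocked complex dissociation.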
PLK1 PBD inh: qHTS for Inhibitors of PLK1-PDB (polo-like kinase 1 - polo-box domain): Primary Screen. Serine/threonine-protein kinase PLK1 (Homo sapiens), P53350. Plk1 PBD binding of FITC phosphopeptide, fluorescence polarization. Potency, µM, for inactives: max response, negative = inhibition, hits mostly inhibitors. hit rate 2.8% among 360,000. AID 720504, 2013; also: potency is read from the fitted curve at half-maximal effect; series mostly up to about 57 µM; % is scaled to controls: 0 for no effect and ±100 for the full control effect; nearly all actives have a fitted effect of over 65% in size
Target sequence (P53350 whole entry, looked up, the tested form may be a part): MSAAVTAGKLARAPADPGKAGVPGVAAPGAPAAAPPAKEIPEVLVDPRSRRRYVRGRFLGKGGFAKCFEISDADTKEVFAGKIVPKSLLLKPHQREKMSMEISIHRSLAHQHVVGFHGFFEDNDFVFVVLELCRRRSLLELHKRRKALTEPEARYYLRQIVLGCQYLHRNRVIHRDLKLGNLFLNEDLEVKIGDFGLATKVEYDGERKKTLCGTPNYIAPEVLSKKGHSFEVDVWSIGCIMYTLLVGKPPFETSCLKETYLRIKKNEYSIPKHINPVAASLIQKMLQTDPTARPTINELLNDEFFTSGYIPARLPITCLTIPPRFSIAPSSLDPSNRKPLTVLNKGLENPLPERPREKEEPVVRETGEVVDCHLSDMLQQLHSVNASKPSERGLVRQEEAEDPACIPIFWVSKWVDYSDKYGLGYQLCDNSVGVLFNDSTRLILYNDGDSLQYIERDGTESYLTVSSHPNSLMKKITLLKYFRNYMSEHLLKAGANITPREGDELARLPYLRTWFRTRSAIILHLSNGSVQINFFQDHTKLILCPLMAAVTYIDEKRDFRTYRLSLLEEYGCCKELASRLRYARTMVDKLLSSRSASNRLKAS
GCN5L2 inh-2: qHTS Assay for Inhibitors of GCN5L2: Hit confirmation; shares compounds with GCN5L2 inh-1; GCN5L2 HAT, ThioGlo1 CoA fluorescence, 20 min; Potency, µM, usual class: inhibitors; hit rate 70% among 140; AID 588347, 2011
An asterisk follows results filed as active; ? = inconclusive; · = no result given. Shown are actives, neighbours in structure and some others; about 3.6% of the full set was active somewhere. Unless noted, calls follow the shape of the dose curve; as a rule, active = well fitted curve in the direction sought with a large enough effect; inconclusive = small, poorly fitted or top-dose-only effect, or another doubt; inactive = no such curve, though single readings can be large; an effect the other way counts as inactive or inconclusive.

SMILES | PI5P4K alpha inh | GCN5L2 inh-1 | VDR inh | Rango-impB inh | Rango release inh | PLK1 PBD inh | GCN5L2 inh-2
CCN(CC(=O)Nc1c(F)cccc1F)C(=O)/C=C/c1ccc2ccccc2n1 | -100* | ? | -6% | -2% | -11% | 13µM* | 23*
CC(=O)c1cccc(-n2c(=O)c3c4c(sc3n(Cc3ccccc3Cl)c2=O)CN(C(C)=O)CC4)c1 | · | 1% | -21% | · | · | · | ·
CC(C)(C)c1cc(-c2csc(Nc3ccccc3)[n+]2Cc2ccc(C(=O)O)cc2)cc(C(C)(C)C)c1O | -10 | 22µM* | 79µM* | -3% | 10% | 21µM* | 18*
COc1ccc(NC(=O)Cn2c(=O)n(-c3cccc(C)c3)c(=O)c3c2c2cc(C)ccc2n3C)cc1Cl | · | -4% | 10% | · | · | · | ·
CCOC(=O)c1c(C)oc2ncnc(Nc3ccc(F)cc3Cl)c12 | · | 22% | 13% | · | · | · | ·
CN1CCN(c2ncc3nc(-c4cn(C)c5ccccc45)c(=O)n(-c4ccccc4)c3n2)CC1 | · | -5% | ? | · | · | · | ·
O=C(CSc1nnc(-c2ccco2)c(-c2ccco2)n1)Nc1ccccc1 | -84* | ? | ? | ? | -11% | 19µM* | 26*
O=C(O)CCc1nn2cc(-c3ccccc3)nc2[nH]c1=O | -12 | ? | -12% | ? | ? | 0% | 32*
COc1ccc(C(=O)c2cn(CC(=O)Nc3ccc4c(c3)OCO4)c3ccc(OC)cc3c2=O)cc1 | · | 2% | 14% | · | · | · | ·
O=C(Nc1cccc(C(F)(F)F)c1)c1ccc2nc(-c3ccco3)c(-c3ccco3)nc2c1 | -102* | ? | 20µM* | ? | ? | 5.3µM* | 18*
C[N+]1(CCC(=O)c2ccccc2)CCCCC1 | 3 | -12% | -19% | 0% | 21% | 12µM* | ·
Cc1cc2nc(-c3ccc[nH]c3=O)[nH]c2cc1C | -20 | 28µM* | -5% | -3% | 12% | -9% | 36*
CC1=NN(c2cccc(C(=O)O)c2)C(=O)/C1=C\C=C\c1ccco1 | -80* | ? | ? | ? | -19% | 8.4µM* | ?
CCN(CC)Cc1c(O)ccc2c(=O)c(Oc3ccccc3OC)coc12 | -5 | ? | 17% | -1% | 8% | -9% | ?
CCOC(=O)c1c(-c2ccco2)csc1NC(=O)COC(=O)c1cnccn1 | -64* | 11µM* | -9% | 2% | 1% | -19% | ?
COc1ccc(C=CC(=O)c2ccc(OC)c(OC)c2)cc1O | -17 | · | · | · | · | -5% | ·
O=C(CN1C(=O)/C(=C2/SC(=S)N(CCS(=O)(=O)O)C2=O)c2ccccc21)Nc1cccc(C(F)(F)F)c1 | -59* | 28µM* | ? | ? | -3% | 11µM* | ?
Cc1cc(C)cc(C(=O)Nc2c(C(=O)Nc3ccccc3F)oc3ccccc23)c1 | · | -2% | 7% | · | · | · | ·
CCn1cc(/C=C/C(=O)Nc2ccc(C)cc2Br)cn1 | -10 | 2% | 0% | 3% | 10% | -14% | ·
CC(C)(C)OC(=O)NC(CC(=O)OCc1ccccc1)C(=O)O (stereo not drawn) | -1 | -4% | -6% | 4% | -10% | -12% | ·
Cc1ccc(N2C(=O)C3C4C=CC(CC4)C3C2=O)cc1[N+](=O)[O-] (stereo not drawn) | 2 | ? | -9% | 5% | -19% | -1% | 16*
Cc1cccc(C)c1NC(=O)CSc1nnc(-c2ccco2)c(-c2ccco2)n1 | -69* | 13µM* | ? | -3% | -4% | 19µM* | ?
Cc1ccc(CSC2=Nc3ccccc3C3=NC(CC(=O)NC4CCCCC4)C(=O)N23)cc1 (stereo not drawn) | · | -5% | 14% | · | · | · | ·
CN1CCN2c3ccccc3CC3(C(=O)OC(C)(C)OC3=O)C2C1 (stereo not drawn) | · | · | -20% | · | · | · | ·
Cc1nc2nc(-c3cccs3)cn2nc1C | -14 | ? | 28% | 1% | ? | 30µM* | 36*
SMILES | PI5P4K alpha inh | GCN5L2 inh-1 | VDR inh | Rango-impB inh | Rango release inh | PLK1 PBD inh | GCN5L2 inh-2
COC(=O)c1ccccc1NC(=O)c1ncoc1-c1ccco1 | · | -1% | 4% | · | · | · | ·
O=C(CN1C(=O)/C(=C2\SC(=S)N(CCS(=O)(=O)O)C2=O)c2ccccc21)Nc1cccc(Br)c1 | -97* | 20µM* | ? | -4% | 11% | 6.7µM* | 11*
CCc1ccccc1NC(=O)c1cc(C)no1 | -3 | -1% | 4% | -1% | 2% | 0% | ·
CSc1ccc(/C=N/Nc2cccc(C(=O)O)c2)cc1 | -99* | ? | -2% | -3% | -13% | 12µM* | ?
Cc1ccc(-c2cnc(-c3ccncc3)o2)cc1 | 2 | ? | 6% | -6% | -19% | -13% | 18*
COc1ccc(OC)c(/C=C/C(=O)Nc2cccc(S(=O)(=O)NC3=NCCCCC3)c2)c1 | -5 | 32µM* | -6% | ? | -15% | 4% | 32*
O=C(Nc1ccc2nc(-c3ccco3)c(-c3ccco3)nc2c1)NC1CC1 | -75* | 8.9µM* | 71µM* | ? | ? | ? | 20*
O=C(O)c1csc(-c2ccccc2)n1 | 3 | 26% | 3% | -6% | 6% | -1% | ·
CNc1ccc(S(=O)(=O)NCC(=O)OC(C)C(=O)N(C)Cc2ccccc2)cc1[N+](=O)[O-] (stereo not drawn) | 4 | -9% | -2% | 2% | 7% | -5% | ·
Cc1cccc(C)c1-n1cccc1/C=C1\SC(=S)N(c2cccc(C(=O)O)c2)C1=O | ? | 32µM* | ? | -7% | -8% | ? | 20*
CCOc1cc(C2NC(=O)N(C)C(C)=C2[N+](=O)[O-])ccc1OC(C)=O (stereo not drawn) | 4 | -1% | -13% | ? | 0% | -5% | ·
Cc1ccc(Nc2ccccc2)cc1 | 0 | -3% | 7% | 0% | -1% | 0% | ·
